Reference: PubChem BioAssay (Tox21)
“And” between values parts separate entries of the source, which are not always exact repeats. Equal values may be shown once. Records with an inconclusive call do not appear. The source made the active and inactive calls. Unless noted, the call rests on the fitted dose curve; in most records, active means well fitted curve in the direction sought with a large enough effect in the repeat runs; inconclusive means weak or mixed curves; inactive means no such curve, though single readings can be large; an effect the other way counts as inactive or inconclusive.

Experiments:
[1] = qHTS assay to identify small molecule antagonists of the glucocorticoid receptor (GR) signaling pathway - cell viability counter screen (AID 720693); further: nearly all actives have a fitted effect of over 55% in size
[2] = qHTS assay for identifying genotoxic compounds that show differential cytotoxicity against isogenic chicken DT40 cell lines with known DNA damage response pathways - wild type cell line (AID 743012); further: nearly all actives have a fitted effect of over 60% in size; further: potency means the concentration at half of the fitted maximal effect
In short: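 Parental DNA repair-proficient DT40 cells, 300 per well, were pre-incubated ~0.5 h at 37 C/5% CO2, pin-dosed with compounds in DMSO, then incubated 40 h. Viability was read as CellTiter-Glo luminescence after 30 min at room temperature.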

[3] = qHTS assay for identifying genotoxic compounds that show differential cytotoxicity against isogenic chicken DT40 cell lines with known DNA damage response pathways - Rev3 mutant cell line (AID 743014); further: nearly all actives have a fitted effect of over 55% in size; further: potency means the concentration at half of the fitted maximal effect
[4] = qHTS assay for identifying genotoxic compounds that show differential cytotoxicity against isogenic chicken DT40 cell lines with known DNA damage response pathways - Rad54/Ku70 mutant cell line (AID 743015); further: nearly all actives have a fitted effect of over 60% in size; further: potency means the concentration at half of the fitted maximal effect
[5] = qHTS assay to identify small molecule antagonists of the androgen receptor (AR) signaling pathway - cell viability counter screen (AID 743033; further: nearly all actives have a fitted effect of over 45% in size)
[6] = qHTS assay to identify small molecule antagonists of the androgen receptor (AR) signaling pathway using the MDA cell line - cell viability counter screen (AID 743041; further: nearly all actives have a fitted effect of over 45% in size)
In short: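 MDA-kb2 AR-luc cells (MMTV-luciferase, AR/GR responsive) treated with compounds plus R1881 agonist for 16 h at 37C. CellTiter-Fluor added at 15.5 h; fluorescence read after 30 min in the same wells.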

[7] = qHTS assay to identify small molecule antagonists of the thyroid receptor (TR) signaling pathway - cell viability counter screen (AID 743064); further: nearly all actives have a fitted effect of over 50% in size
In short: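 Plate GH3.TRE-Luc cells; incubate 4 h at 37 °C; add compound, then T3 to 1 nM final; incubate 23.5 h; add CellTiter-Fluor; incubate 30 min at 37 °C, 5% CO2; read fluorescence.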

[8] = qHTS assay to identify small molecule antagonists of the thyroid receptor (TR) signaling pathway (AID 743065); further: nearly all actives have a fitted effect of over 55% in size; further: potency means the concentration at half of the fitted maximal effect; on activity, negative = inhibition: series mostly up to about 70 µM
In short: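 GH3.TRE-Luc rat pituitary cells (two TREs driving luciferase) were dosed with compound, then stimulated with 1 nM T3 (final) for 23.5 h at 37 C. ONE-Glo luminescence was the read-out, with CellTiter-Fluor fluorescence as the cytotoxicity counter-screen.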

[9] = tested on: thyroid hormone receptor (rat, GH3 cells); test: qHTS assay to identify small molecule agonists of the thyroid receptor (TR) signaling pathway (AID 743066; calls by dose curve)
[10] = molecular target: Estrogen receptor (Homo sapiens) (UniProt P03372); test: qHTS assay to identify small molecule antagonists of the estrogen receptor alpha (ER-alpha) signaling pathway (AID 743069; active means well fitted curve in the direction sought with a large enough effect in the signal ratio in the repeat runs, not every such curve was filed as active; the % refers to the signal ratio)
In short: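 HEK293 ER-alpha-UAS-bla GripTite cells, held overnight in 2% charcoal-stripped FBS, 5,000 cells/well, preincubated 4 h, then compound plus 17beta-estradiol for 18 h at 37C. Beta-lactamase read by LiveBLAzer B/G FRET substrate, 2 h at room temperature.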

[11] = qHTS assay to identify small molecule antagonists of the estrogen receptor alpha (ER-alpha) signaling pathway - cell viability counter screen (AID 743074; calls by dose curve;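 further: HEK293 cells carrying ER-alpha-UAS-bla reporter stimulated with 17beta-estradiol; nearly all actives have a fitted effect of over 45% in size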; further: potency means the concentration at half of the fitted maximal effect)
[12] = molecular target: Estrogen receptor (Homo sapiens) (UniProt P03372); test: qHTS assay to identify small molecule agonists of the estrogen receptor alpha (ER-alpha) signaling pathway (AID 743075; calls by dose curve)
[13] = molecular target: Estrogen receptor (Homo sapiens) (UniProt P03372); test: qHTS assay to identify small molecule agonists of the estrogen receptor alpha (ER-alpha) signaling pathway using the BG1 cell line (AID 743079); further: nearly all actives have a fitted effect of over 20% in size
[14] = qHTS assay to identify small molecule antagonists of the estrogen receptor alpha (ER-alpha) signaling pathway using the BG1 cell line (AID 743080; calls by dose curve;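 further: BG1 cells stimulated with 17beta-estradiol alongside compound; series mostly up to about 70 µM; nearly all actives have a fitted effect of over 25% in size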)
In short: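 BG1-Luc-4E2 cells (endogenous full-length ER-alpha, 4xERE luciferase) hormone-starved 5 days in charcoal-stripped FBS, plated 4,000/well for 24 h, then compound plus 17beta-estradiol for 21.5 h at 37 C; ONE-Glo luminescence read.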

[15] = qHTS assay to identify small molecule antagonists of the estrogen receptor alpha (ER-alpha) signaling pathway using the BG1 cell line - cell viability counter screen (AID 743081);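 further: compound given together with 17beta-estradiol as the ER stimulus; series mostly up to about 70 µM; nearly all actives have a fitted effect of over 45% in size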
Aromatase (Homo sapiens) = Aromatase (Homo sapiens) (UniProt P11511); test: qHTS assay to identify aromatase inhibitors (AID 743083); further: series mostly up to about 70 µM; nearly all actives have a fitted effect of over 55% in size
[16] = molecular target: Androgen receptor (Homo sapiens) (UniProt P10275); test: qHTS assay to identify small molecule antagonists of the androgen receptor (AR) signaling pathway (AID 743035; active means well fitted inhibition curve with a large enough effect in the signal ratio in the repeat runs, not every such curve was filed as active; the % refers to the signal ratio)
In short: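 HEK293 cells stably carrying a UAS-driven beta-lactamase reporter (AR-UAS-bla GripTite) were plated for 4 h at 37C, then given compound and the agonist R1881 and incubated 16 h. Reporter activity was read by LiveBLAzer B/G FRET fluorescence after 2 h at room temperature.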

[17] = molecular target: Androgen receptor (Homo sapiens) (UniProt P10275); test: qHTS assay to identify small molecule agonists of the androgen receptor (AR) signaling pathway using the MDA cell line (AID 743040; further: nearly all actives have a fitted effect of over 20% in size)
In short: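 MDA-kb2 breast carcinoma cells carrying MMTV-luciferase (responsive to AR and GR), plated 5 h then treated 16 h with compounds at 37C, 0% CO2. Read-out was ONE-Glo luminescence after 30 min at room temperature.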

[18] = molecular target: Androgen receptor (Homo sapiens) (UniProt P10275); test: qHTS assay to identify small molecule antagonists of the androgen receptor (AR) signaling pathway using the MDA cell line (AID 743042; further: nearly all actives have a fitted effect of over 55% in size)
In short: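 MDA-kb2 breast carcinoma cells carrying MMTV-luciferase (AR/GR responsive) were co-treated with compounds and the agonist R1881 for 16 h at 37C. Inhibition read as ONE-Glo luminescence; CellTiter-Fluor fluorescence measured in parallel for cytotoxicity.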

[19] = molecular target: Androgen receptor (Homo sapiens) (UniProt P10275); test: qHTS assay to identify small molecule agonists of the androgen receptor (AR) signaling pathway (AID 743036; active means well fitted activation curve with a large enough effect in the signal ratio in the repeat runs, with a control signal flat, not every such curve was filed as active; the % refers to the signal ratio)
In short: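 Reporter line: GeneBLAzer AR-UAS-bla-GripTite (HEK293). Steps: plate cells, 4 h rest, add compounds, 16 h at 37C, add LiveBLAzer B/G substrate, 2 h at RT, read fluorescence.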
On the % scale 0 is the no-effect control and ±100 the full control effect.

Chain of Estrogen receptor (Homo sapiens) (P03372 whole entry, looked up): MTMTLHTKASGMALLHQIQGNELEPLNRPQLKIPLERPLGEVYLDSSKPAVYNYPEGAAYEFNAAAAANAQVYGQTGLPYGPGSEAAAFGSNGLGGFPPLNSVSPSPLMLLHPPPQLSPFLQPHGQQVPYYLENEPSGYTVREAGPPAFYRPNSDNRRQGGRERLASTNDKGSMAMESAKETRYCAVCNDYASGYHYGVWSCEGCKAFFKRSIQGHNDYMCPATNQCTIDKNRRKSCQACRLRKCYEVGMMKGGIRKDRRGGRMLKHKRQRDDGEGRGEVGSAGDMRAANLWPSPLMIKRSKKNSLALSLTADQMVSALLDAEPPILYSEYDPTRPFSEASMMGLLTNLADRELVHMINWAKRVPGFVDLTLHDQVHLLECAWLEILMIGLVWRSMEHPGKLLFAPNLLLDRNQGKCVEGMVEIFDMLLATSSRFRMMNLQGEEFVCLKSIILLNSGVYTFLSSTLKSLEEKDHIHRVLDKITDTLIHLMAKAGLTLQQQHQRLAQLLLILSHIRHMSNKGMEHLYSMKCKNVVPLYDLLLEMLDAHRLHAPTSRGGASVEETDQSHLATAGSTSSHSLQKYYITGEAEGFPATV
Chain of Androgen receptor (Homo sapiens) (P10275 whole entry, looked up): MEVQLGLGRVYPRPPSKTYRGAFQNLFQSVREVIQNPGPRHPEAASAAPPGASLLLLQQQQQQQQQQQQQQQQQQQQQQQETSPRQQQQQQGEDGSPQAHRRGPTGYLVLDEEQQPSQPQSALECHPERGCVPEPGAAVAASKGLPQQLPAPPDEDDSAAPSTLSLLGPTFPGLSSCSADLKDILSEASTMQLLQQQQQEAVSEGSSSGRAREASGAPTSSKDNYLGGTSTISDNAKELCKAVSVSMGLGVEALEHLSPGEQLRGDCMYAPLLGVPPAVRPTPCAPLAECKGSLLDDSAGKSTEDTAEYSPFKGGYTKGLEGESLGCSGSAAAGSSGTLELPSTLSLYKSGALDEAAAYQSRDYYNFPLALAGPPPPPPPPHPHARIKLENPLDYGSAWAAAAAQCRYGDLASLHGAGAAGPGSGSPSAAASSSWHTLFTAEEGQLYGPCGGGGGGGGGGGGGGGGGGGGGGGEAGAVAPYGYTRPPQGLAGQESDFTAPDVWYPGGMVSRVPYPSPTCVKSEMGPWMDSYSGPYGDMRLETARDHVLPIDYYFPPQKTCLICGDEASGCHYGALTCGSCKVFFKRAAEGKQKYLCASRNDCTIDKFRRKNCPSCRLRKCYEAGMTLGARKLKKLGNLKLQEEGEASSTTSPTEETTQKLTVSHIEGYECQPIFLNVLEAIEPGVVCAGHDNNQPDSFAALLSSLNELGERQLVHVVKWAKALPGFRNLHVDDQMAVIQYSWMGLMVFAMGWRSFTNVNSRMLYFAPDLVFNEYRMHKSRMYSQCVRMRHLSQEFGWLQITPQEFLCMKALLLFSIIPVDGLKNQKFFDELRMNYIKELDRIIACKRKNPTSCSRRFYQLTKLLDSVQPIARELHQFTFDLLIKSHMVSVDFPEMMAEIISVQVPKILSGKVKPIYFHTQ
Chain of Aromatase (Homo sapiens) (P11511 whole entry, looked up): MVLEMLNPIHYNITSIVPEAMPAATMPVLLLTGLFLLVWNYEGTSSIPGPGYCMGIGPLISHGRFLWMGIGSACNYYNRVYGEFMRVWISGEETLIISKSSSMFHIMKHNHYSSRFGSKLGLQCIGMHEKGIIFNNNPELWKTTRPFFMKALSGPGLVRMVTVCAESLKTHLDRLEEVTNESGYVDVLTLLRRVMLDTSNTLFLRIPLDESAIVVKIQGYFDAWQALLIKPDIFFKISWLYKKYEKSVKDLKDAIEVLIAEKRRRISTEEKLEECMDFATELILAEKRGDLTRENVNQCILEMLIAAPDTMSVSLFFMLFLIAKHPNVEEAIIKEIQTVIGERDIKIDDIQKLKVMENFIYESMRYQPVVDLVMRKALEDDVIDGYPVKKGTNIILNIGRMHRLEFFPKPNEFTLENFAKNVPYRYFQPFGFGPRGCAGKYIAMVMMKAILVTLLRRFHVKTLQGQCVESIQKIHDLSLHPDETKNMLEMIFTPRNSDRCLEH

CC(C)c1ccc2ncccc2c1
inactive: outcome [1] | Potency [2] | Potency [3] | Potency [4] | outcome [5] | Potency [6] | Potency [7] | Potency [8] | outcome [9] | Potency [10] | Potency [11] | Potency [12] | Potency [13] | Potency [14] | outcome [15] | outcome (Aromatase (Homo sapiens))

CCCCN(CCC(=O)OCC)C(C)=O
inactive: outcome [1] | Potency [2] | Potency [3] | Potency [4] | outcome [5] | Potency [6] | Potency [7] | Potency [8] | outcome [9] | Potency [10] | Potency [11] | Potency [12] | Potency [13] | outcome [15] | outcome (Aromatase (Homo sapiens))

CC1CCC(CO)CC1 (stereo not given)
inactive: outcome [1] | Potency [2] | Potency [3] | Potency [4] | outcome [5] | Potency [16] | Potency [17] | Potency [6] | outcome [18] | Potency [7] | Potency [8] | outcome [9] | Potency [11] | Potency [12] | Potency [13] | Potency [14] | outcome [15] | outcome (Aromatase (Homo sapiens))

Cc1nc2ccc(CN(C)c3ccc(C(=O)N[C@@H](CCC(=O)O)C(=O)O)s3)cc2c(=O)[nH]1
inactive: outcome [1] | outcome [5] | Potency [16] | outcome [19] | Potency [17] | Potency [6] | outcome [18] | Potency [7] | outcome [9] | outcome [15] | outcome (Aromatase (Homo sapiens))
active: Potency [2] 3.8 nM and 7.5 nM | Potency [3] 2.7 nM and 5.3 nM | Potency [4] 2.1 nM and 4.2 nM | Potency [11] 190 nM and 239 nM

Cc1cc(C)c(N=Nc2c(O)c(S(=O)(=O)O)cc3cc(S(=O)(=O)O)ccc23)cc1C
inactive: viability change, negative = cytotoxic [1] -0.62% [at 7.04 µM] | activity change, negative = cytotoxicity [2] -7.67% [at 8.52 µM] | activity, negative = cytotoxicity [3] 0.342% [at 8.53 µM] | activity change, negative = cytotoxicity [4] 1.01% [at 8.55 µM] | activity change, negative = cytotoxicity [5] -2% [at 7.04 µM] | viability change, negative = cytotoxic [6] -1.15% [at 8.47 µM] | activity change, negative = cytotoxic [7] -15.7% [at 8.44 µM] | activity, negative = inhibition [8] -3.21% [at 8.44 µM] | activation [9] 0.237% [at 8.08 µM] | activity, negative = inhibition [10] -5.6% [at 6.71 µM] | activity, negative = cytotoxicity [11] -15.7% [at 6.72 µM] | activation [12] -3.26% [at 6.71 µM] | activation [13] 5.28% [at 8.47 µM] | activity change, negative = cytotoxicity [15] -6.97% [at 8.47 µM] | activity, negative = inhibition (Aromatase (Homo sapiens)) -5.99% [at 8.47 µM]

O=S(=O)(O)c1cc(O)c(O)c(S(=O)(=O)O)c1
inactive: outcome [1] | Potency [2] | Potency [3] | Potency [4] | outcome [5] | Potency [16] | outcome [19] | Potency [17] | Potency [6] | outcome [18] | Potency [7] | Potency [8] | outcome [9] | Potency [11] | Potency [12] | Potency [13] | Potency [14] | outcome [15] | outcome (Aromatase (Homo sapiens))

CCC(C)(CCCC(C)C)OC(C)=O (stereo not given)
inactive: outcome [1] | Potency [2] | Potency [3] | Potency [4] | outcome [5] | Potency [6] | Potency [7] | Potency [8] | outcome [9] | Potency [10] | Potency [11] | Potency [12] | Potency [13] | Potency [14] | outcome [15] | outcome (Aromatase (Homo sapiens))

CCCC(C)C(=O)OCC (stereo not given)
inactive: outcome [1] | Potency [2] | Potency [3] | Potency [4] | outcome [5] | Potency [6] | Potency [7] | Potency [8] | outcome [9] | Potency [10] | Potency [11] | Potency [12] | Potency [13] | outcome [15] | outcome (Aromatase (Homo sapiens))

CC(=O)Oc1cccc(C)c1
inactive: outcome [1] | Potency [2] | Potency [3] | Potency [4] | outcome [5] | Potency [6] | Potency [7] | Potency [8] | outcome [9] | Potency [10] | Potency [11] | Potency [12] | Potency [13] | outcome [15] | outcome (Aromatase (Homo sapiens))

CCCCCCCCCCCCCCCCCCO
inactive: outcome [1] | Potency [2] | Potency [3] | Potency [4] | outcome [5] | Potency [6] | Potency [7] | Potency [8] | outcome [9] | Potency [11] | Potency [12] | Potency [13] | Potency [14] | outcome [15] | outcome (Aromatase (Homo sapiens))

CCCCCC(=O)OCCc1ccccc1
inactive: outcome [1] | Potency [2] | Potency [3] | Potency [4] | outcome [5] | Potency [6] | Potency [7] | Potency [8] | outcome [9] | Potency [10] | Potency [11] | Potency [12] | Potency [13] | outcome [15] | outcome (Aromatase (Homo sapiens))

CCC(C(=O)NC(=O)NC(C)=O)c1ccccc1 (stereo not given)
inactive: outcome [1] | Potency [2] | Potency [3] | Potency [4] | outcome [5] | Potency [6] | Potency [7] | Potency [8] | outcome [9] | Potency [10] | Potency [11] | Potency [12] | Potency [13] | outcome (Aromatase (Homo sapiens))

O=C(O)CCSCCC(=O)O
inactive: outcome [1] | Potency [2] | Potency [3] | Potency [4] | outcome [5] | outcome [19] | Potency [17] | Potency [6] | outcome [18] | Potency [8] | outcome [9] | Potency [11] | Potency [12] | Potency [13] | Potency [14] | outcome [15] | outcome (Aromatase (Homo sapiens))

CCCCCCCC1CCCC1=O (stereo not given)
inactive: outcome [1] | Potency [2] | Potency [3] | Potency [4] | outcome [5] | Potency [16] | outcome [19] | Potency [17] | outcome [18] | Potency [7] | Potency [8] | outcome [9] | Potency [10] | Potency [11] | Potency [12] | Potency [13] | outcome [15] | outcome (Aromatase (Homo sapiens))

COC(=O)Nc1ccc(Cl)c(Cl)c1
active: Potency [8] 60.8 µM
inactive: outcome [1] | Potency [2] | Potency [3] | Potency [4] | outcome [5] | outcome [19] | Potency [17] | outcome [18] | outcome [9] | Potency [11] | outcome [15] | outcome (Aromatase (Homo sapiens))

CC(CO)(CO)[N+](=O)[O-]
inactive: outcome [1] | Potency [2] | Potency [3] | Potency [4] | outcome [5] | Potency [6] | Potency [7] | Potency [8] | outcome [9] | Potency [10] | Potency [11] | Potency [12] | Potency [14] | outcome [15]
